Bioassay records: PubChem, Broad Institute
A selection follows.
aSyn 5UTR act: Activators via SNCA 5'UTR binding, MLPCN. 300,000 tested, 7.1% active. activity score, % (tested at 7.5 µM), hits read low. alpha-synuclein 5'UTR reporter, activators screen; in the data active means activity score below about -60%
* = called active by the depositor.

SMILES	aSyn 5UTR act
N#Cc1c(N2CCOCC2)nsc1-c1ccc(C(F)(F)F)cc1	-133.6*
Clc1ccc(-c2ccc(SCc3ccccn3)nn2)cc1	-140.9*
Oc1ccc(Cl)cc1C1=NNC(c2ccc(Cl)cc2)C1 (stereo not drawn)	-90.1*
O=C(CCCN1C(=O)/C(=C/c2ccc3c(c2)OCO3)SC1=S)Nc1ccc(C(=O)O)cc1	101.6
Cc1nc2ncccn2c1-c1csc(Nc2ccc(O)cc2)n1	-66.7*
CC1=CN2C(=N)/C(=C/c3ccc(Sc4ccc(C)cc4)o3)C(=O)N=C2S1	-77.6*
C/C(=N\NC(=O)c1cccs1)C(C)(C)C	-93.8*
COc1cc(O)c2c(=O)c3c(OC)c(O)ccc3oc2c1	-78.0*
O=C(O)c1cccc(N/N=C/c2ccc(OC(F)(F)F)cc2)c1	64.3
Cc1nc2cc(-c3ccc(F)cc3)[nH]n2c(=O)c1C	-129.3*
N/C(Cc1cccs1)=N\OC(=O)COc1ccccc1	-77.3*
O=C(NC1CCCCCC1)c1ccc(OCC2CCCO2)cc1 (stereo not drawn)	-97.2*
O=C(Nc1ccc2c(c1)C(=O)NC2=O)c1ccc2ncsc2c1	-62.6*
Cc1ccnc(NC(=O)Cc2ccc(-c3ccccc3)cc2)c1	-121.8*
CCN1CCN(c2ccc(NC(=O)c3ccco3)cc2Cl)CC1	-112.2*
CCCCN1C(=O)/C(=C/C=C2/CC(C)(C)CN2C)SC1=S	-133.8*
CN(C)c1ccc(C(=O)c2ccc(N(C)C)c(N)c2)cc1N	-74.4*
COc1cc2nc(N3CCN(c4cc(C)ccc4C)CC3)nc(N)c2cc1OC	94.5
COc1ccccc1NC(=O)CSc1ccc(-c2ccc(-n3cccn3)cc2)nn1	-112.6*
CC1CN/C(=C\C(=O)c2ccccc2)C(=O)N1 (stereo not drawn)	-110.2*
CNC(=S)N/N=C/c1c(C)nn(-c2ccccc2)c1Cl	-88.6*
Cc1ccc(NC(=O)c2nsc(Cl)c2Cl)cc1	-112.7*
CCCCOc1ccc(CSc2nc(C)[nH]c2[N+](=O)[O-])cc1[N+](=O)[O-]	-64.9*
Cc1c(C(=O)NCC2CCCO2)oc2ccc(Br)cc12 (stereo not drawn)	-81.7*
O=C(Cc1ccccc1)c1ccc(Cl)cc1	-72.7*
SMILES	aSyn 5UTR act
CC(=O)N1CCC(=NNC(=O)c2cccs2)CC1	-114.8*
O=C(Nc1nc2c(cc3c4c(cccc42)CC3)s1)c1ccccc1Cl	-65.0*
CCOc1ccc(C(=O)CSc2nnc3ccccn23)cc1	-153.9*
Cc1ccc(NC(=O)c2ccccn2)c(Br)c1	-103.3*
Cc1cccc(/C(N)=N/OC(=O)CCCc2ccccc2)c1	-88.8*
COCC(C)NC(=O)c1cc(-c2cccc(OC)c2)on1 (stereo not drawn)	-132.9*
O=C(/C=C/c1ccco1)NC(=S)Nc1nc(-c2ccc(Cl)cc2)cs1	-76.2*
O=C(Cc1cccs1)Nc1ccc(N2CCOCC2)cc1	-96.7*
CN(C)c1ccc(C(=O)NC2CCCc3ccccc32)cc1 (stereo not drawn)	-71.3*
COC(=O)c1ccc(OCCOc2ccccc2)cc1	-131.2*
Cc1cccc(NS(=O)(=O)c2ccc(-c3cnc(C4CC4)o3)cc2)c1C	99.7
CCc1ccc(Nc2nnc(SCC(=O)Nc3sccc3C(N)=O)s2)cc1	-86.3*
CCCn1nnc(NC(=O)c2ccc(Br)cc2)n1	-137.1*
Cc1onc(-c2ccccc2)c1C(=O)NC(=S)NNC(=O)c1ccccc1O	62.6
Cn1c(CCNC(=O)c2ccco2)nc2cc(NC(=O)c3ccccc3)ccc21	-91.1*
Cc1nc2ccc(C(=O)Nc3ccccc3Cl)cc2s1	-235.3*
CCCS(=O)(=O)N1CCC(C(=O)NC2CCC(C)CC2)CC1 (stereo not drawn)	-64.0*
C=CCc1cc(/C=C2/NC(=S)NC2=O)cc(OC)c1O	51.9
O=C(c1nn2c(C(F)(F)F)cc(-c3cccs3)nc2c1Cl)N1CCCc2ccccc21	77.7
O=C(Nc1ccccc1C(=O)Nc1ccc2c(c1)OCO2)c1ccco1	-73.7*
O=C(Nc1nc(-c2ccc3c(c2)OCCO3)cs1)c1ccco1	-76.5*
COc1ccc(C(=O)NCC2OCCc3ccccc32)c(O)c1 (stereo not drawn)	-88.4*
CCCCOc1ccc(-c2nc(=S)[nH][nH]2)cc1	-65.0*
Cc1ccc(S(=O)(=O)Nc2cccc3cccnc23)cc1	63.4
O=[N+]([O-])c1ccc(N=Nc2c(Cl)cc(O)cc2Cl)cc1	58.4
SMILES	aSyn 5UTR act
CC(=O)c1ccc(NS(=O)(=O)c2c(C)cc(C)cc2C)cc1	-102.0*
O=C1S/C(=C\c2cccs2)C(=O)N1c1ccc(O)cc1	-133.3*
COCCCNC(=S)N/N=C/c1ccc(N(C)C)cc1Cl	-107.2*
CC(=O)c1sc(NC(=O)COc2ccccc2)nc1C	-108.9*
CN(C)c1ccc(N=Nc2nc3ccccc3n2C)cc1	-116.5*
Cc1c(C(=O)Nc2ccc(Cl)cc2)c2ccccn2c1CCc1ccncc1	-115.1*
